# Among all 310,000 compounds or so, about 1,500 (0.48%) were called active.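 Rule for the calls: active = initial fluorescence not abnormally high and integrated response B-score, plate-corrected, over 3 SD above library mean; inactive = the rest.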 This excerpt belongs to a sample that is enriched for actives.
# Molecular target: High affinity choline transporter 1 (Homo sapiens) (UniProt Q9GZV3)
# Experiment: CHT positive allosteric modulators, primary screen, cell-based, membrane potential dye, choline EC20 (AID 488977)
# Conditions: CHT-expressing cells, at 10 µM, LV-AA mutant CHT in HEK293 cells; active compounds read high
# Chain of High affinity choline transporter 1 (Homo sapiens) (Q9GZV3 whole entry, looked up): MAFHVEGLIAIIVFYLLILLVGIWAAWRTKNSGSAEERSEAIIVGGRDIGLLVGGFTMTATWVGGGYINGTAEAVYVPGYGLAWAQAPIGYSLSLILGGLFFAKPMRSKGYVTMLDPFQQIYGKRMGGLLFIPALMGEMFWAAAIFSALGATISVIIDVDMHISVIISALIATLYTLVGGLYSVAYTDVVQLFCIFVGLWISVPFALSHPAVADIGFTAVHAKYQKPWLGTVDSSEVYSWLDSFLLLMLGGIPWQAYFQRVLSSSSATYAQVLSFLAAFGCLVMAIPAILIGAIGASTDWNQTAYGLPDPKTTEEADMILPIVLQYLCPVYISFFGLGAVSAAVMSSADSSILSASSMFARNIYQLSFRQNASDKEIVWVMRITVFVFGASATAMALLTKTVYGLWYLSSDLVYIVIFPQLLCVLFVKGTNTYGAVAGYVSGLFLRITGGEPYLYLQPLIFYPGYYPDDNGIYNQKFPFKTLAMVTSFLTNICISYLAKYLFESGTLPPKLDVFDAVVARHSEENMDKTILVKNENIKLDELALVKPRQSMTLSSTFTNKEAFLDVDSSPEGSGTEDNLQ
row,SMILES,B-score
1,CC(OC(=O)CCCc1c[nH]c2ccccc12)C(=O)Nc1ccc(S(N)(=O)=O)cc1 (stereo not drawn),inactive
2,CCOC(=O)c1c(C)oc2cc(Sc3ccccc3)c(O)c(O)c12,inactive
3,O=S(=O)(O)Oc1c[nH]c2ccccc12,inactive
4,CCCCn1c(N)c(N(CC(C)C)C(=O)c2ccc(Br)o2)c(=O)[nH]c1=O,inactive
5,O=C1c2ccccc2C(=O)c2c1cccc2N1CCN(C/C=C/c2ccccc2)CC1,inactive
6,Cc1cc(NC(=O)c2cnn3cccnc23)n(-c2ccccc2)n1,6.76 (active)
7,Cc1ccc(/C=C2\CCn3c2nc2cc(C(=O)O)ccc2c3=O)c(C)c1,inactive
8,O=C(O)c1ccc2c(=O)n3c(nc2c1)/C(=C/c1ccc(Cl)c([N+](=O)[O-])c1)CC3,inactive
9,Cc1ccc(S(=O)(=O)N2CCN(C(=O)Cc3sc(C)nc3-c3ccc(F)cc3)CC2)c(C)c1,inactive
10,COc1cccc(CC2(CO)CCCN(Cc3ccc(OC(F)F)cc3)C2)c1 (stereo not drawn),inactive
11,Cc1ccc(C(=O)NC2CCCC(C)C2C)cc1S(=O)(=O)N1CCCCC1 (stereo not drawn),inactive
12,CC1(C)Cc2c(sc3nc4n(c(=N)c23)CCCCC4)CO1,7.43 (active)
13,CCN1/C(=C/c2ccc3ccc(C)cc3[n+]2CC)Sc2ccccc21,7.76 (active)
14,CCCCCC(=O)N1CCN(S(=O)(=O)c2ccc3c(c2)OCCCO3)CC1,inactive
15,O=C(Nc1ccc2nc3n(c(=O)c2c1)CCCC3)c1ccc(Cl)nc1,inactive
16,CCN1C(=O)[C@H]2[C@@H](c3ccc(SC4CCCCC4)c(OC)c3)N[C@@](Cc3ccccc3)(C(=O)OC)[C@H]2C1=O,inactive
17,OCCCNc1nc(-c2ccccc2)c2cc(Cl)ccc2n1,inactive
18,Cc1ccc2nc(NC(=O)CSc3nc(=O)n(CCCN(C)C)c4c3CCC4)sc2c1,inactive
19,CS(=O)(=O)N(CC(O)Cn1c2ccccc2c2ccccc21)c1cccc2ccccc12 (stereo not drawn),inactive
20,CC(=O)Nc1ccc(C(=O)Nc2cccc(S(=O)(=O)NC3=NCCC3)c2)cc1,inactive
21,Cn1c(=O)[nH]c(=O)c2c1nc(N1CCN(CCO)CC1)n2CCSc1nc2ccccc2s1,7.66 (active)

row,SMILES,B-score
1,COc1ccc(-c2cc(C(=O)N/N=C/c3cccnc3)c3ccccc3n2)c(OC)c1,inactive
2,Cc1ccc(NC(=O)CSCC(=O)Nc2sccc2C#N)cc1,inactive
3,CCCCCCCCCCOC(=O)Cn1c(COc2ccc(C)cc2)[n+](C)c2ccccc21,9.75 (active)
4,CCCOc1ccccc1C1CC(=O)Nc2cc3c(cc21)OCO3 (stereo not drawn),7.15 (active)
5,Cc1cc(=O)oc2cc(OCCC[n+]3ccccc3)ccc12,8.55 (active)
6,COc1ccc(CCNC(=O)C(=O)NCC2CCCN2S(=O)(=O)c2cccs2)cc1OC (stereo not drawn),inactive
7,COc1ccc(/C=N/NC(=O)c2cc(-c3cccc(C)c3)nc3ccccc23)cc1O,inactive
8,CCn1c(/C=C/Nc2ccccc2)[n+](CC)c2ccc(C(=O)OCC(F)(F)F)cc21,7.01 (active)
9,COc1cccc(N2CC(NC(=O)c3ccc4ccccc4c3)CC2=O)c1 (stereo not drawn),inactive
10,COc1ccc(C(=O)C2CCCN(C(=O)c3ccc(OC)o3)C2)c(C)c1 (stereo not drawn),inactive
11,Cn1cc[n+](C)c1COc1ccc(C=O)cc1,inactive
12,COc1ccc2nc(/N=C(\N)NC(=O)Nc3ccccc3)nc(C)c2c1,inactive
13,CC(OC(=O)C1CC(=O)N(Cc2ccccc2)C1)C(=O)Nc1ccccc1[N+](=O)[O-] (stereo not drawn),inactive
14,CCC(C)(C)NC(=O)c1cc([N+](=O)[O-])ccc1N1CCCCC1,inactive
15,Cc1ccccc1NC(=O)COc1cccc2c1CCNC2=O,inactive
16,CCCCN(C1CCS(=O)(=O)C1)S(=O)(=O)c1ccc(C(C)C)cc1 (stereo not drawn),inactive
17,C#CCOCCOCCOCCNc1nc(N2CCN(C(=O)CCCCCCCCCCNC(=O)[C@H](CCCCN)n3cc(C)nn3)CC2)nc(N2CCN(C(=O)CCCCCCCCCCNC(=O)[C@H](CO)n3cc(CCCSC)nn3)CC2)n1,7.24 (active)
18,O=Cc1ccc(OCc2cn3ccccc3n2)cc1,7.07 (active)
19,O=C(N/N=C/c1cc(Br)c(O)c([N+](=O)[O-])c1)C(O)(c1ccccc1)c1ccccc1,inactive
20,CC1CCC2(CC1)NC(=O)N(CC(=O)c1ccc3c(c1)OCO3)C2=O (stereo not drawn),inactive
21,Cc1cc(O)c(Sc2ccccc2)c(=O)o1,inactive

row,SMILES,B-score
1,O=C(COC(=O)C1CCN(S(=O)(=O)c2ccc3c(c2)OCCO3)CC1)Nc1ccccc1OC(F)F,6.95 (active)
2,CC(C)CC(CO)N1CCN(C(=O)c2ccc(Cl)cc2Cl)CCC1=O (stereo not drawn),inactive
3,COC(=O)c1cc2nc(-c3ccccc3)cc(C(F)(F)F)n2n1,inactive
4,N=c1c2c3c(sc2ncn1N)CCCCC3,inactive
5,CCCCCCCCn1c2c(c(=N)c3c1CCC3)CCCC2,12.2 (active)
6,O=[N+]([O-])c1ccc(N2CCN(S(=O)(=O)c3ccc4ccccc4c3)CC2)cc1NCc1ccco1,inactive
7,COc1ccc(/C=C2\SC(=S)N(CCCC(=O)NC3CCCC3)C2=O)cc1OC,inactive
8,O=C(NCCc1ccco1)C(=O)NCCC1CCCCN1S(=O)(=O)c1ccccc1 (stereo not drawn),inactive
9,CCOCCCNc1nc(-c2ccccc2)nc2ccccc12,inactive
10,CC(=O)Oc1ccc(-c2nc3c(C)cccc3c(=O)o2)cc1,inactive
11,O=C(NCC(c1ccco1)N1CCc2ccccc21)c1cccc(F)c1 (stereo not drawn),inactive
12,O=C(CCC1CCCCC1)Nc1cc(C(F)(F)F)ccc1N1CCOCC1,inactive
13,COC(=O)c1sc(C(F)(F)F)c(-c2ccccc2)c1S(=O)(=O)N(C)C,9.76 (active)
14,O=C(NCCCc1ccccc1)C(=O)NCC1OCCN1S(=O)(=O)c1ccccc1 (stereo not drawn),inactive
15,CCS(=O)(=O)c1cc([N+](=O)[O-])c(Sc2ccccc2N)s1,inactive
16,CCN(CC)CCn1c2c(c(SCC(=O)Nc3ccc(C(C)C)cc3)nc1=O)CCC2,inactive
17,Cc1ccc(-c2cc(=O)[nH]c(NCc3ccccc3)n2)cc1,inactive
18,CN1C(C(=O)NCc2ccco2)CC2Cn3c(nc4ccccc43)C21 (stereo not drawn),inactive
19,Nc1ccccc1SCc1cc([N+](=O)[O-])cc2c1OCOC2,7.8 (active)
20,COc1ccccc1C(=O)NC(CCSC)C(=O)N1CCN(C/C=C/c2ccccc2)CC1 (stereo not drawn),inactive
21,Cc1cccn2c(=O)c3cc(C(=O)NCCN4CCOCC4)c(=N)n(Cc4cccnc4)c3nc12,inactive
